One assay concerns AAK1. More on the design: species or system human, MV4-11 + K-562 + COLO205 + SK-N-BE2 + OVCAR-8. Particulars: read-out: apparent Kd, n = 1.
A further assay has as its system BMP2K. More on the design: species or system human, MV4-11 + K-562 + COLO205 + SK-N-BE2 + OVCAR-8. The following applies: read-out: apparent Kd, n = 1.
The next assay deals with FLT3. Set-up: species or system human, MV4-11 + K-562 + COLO205 + SK-N-BE2 + OVCAR-8. The following applies: read-out: apparent Kd, compound concentrations: 100 nM and 1000 nM (sheet 'Samples'), n = 1.
The next assay deals with GSK3A. Set-up: species or system human, MV4-11 + K-562 + COLO205 + SK-N-BE2 + OVCAR-8. The following applies: read-out: apparent Kd, compound concentrations: 100 nM and 1000 nM (sheet 'Samples'), n = 1.
In the next assay the target is Q6ZSR9 (human, UniProt Q6ZSR9). Set-up: species or system MV4-11 + K-562 + COLO205 + SK-N-BE2 + OVCAR-8. Particulars: read-out: apparent Kd, n = 1.
Sequence of Q6ZSR9 (Q6ZSR9 whole entry, looked up): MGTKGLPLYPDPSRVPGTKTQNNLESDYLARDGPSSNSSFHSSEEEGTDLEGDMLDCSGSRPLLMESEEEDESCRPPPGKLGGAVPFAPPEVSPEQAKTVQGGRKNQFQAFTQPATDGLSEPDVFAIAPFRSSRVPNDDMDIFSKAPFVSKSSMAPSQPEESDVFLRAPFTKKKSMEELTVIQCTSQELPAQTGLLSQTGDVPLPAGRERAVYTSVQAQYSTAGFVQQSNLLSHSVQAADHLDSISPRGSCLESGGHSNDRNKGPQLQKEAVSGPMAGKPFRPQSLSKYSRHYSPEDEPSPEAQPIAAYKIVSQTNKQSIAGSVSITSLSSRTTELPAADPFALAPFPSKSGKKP
For the next assay, the system named is CLK1. Set-up: species or system human, MV4-11 + K-562 + COLO205 + SK-N-BE2 + OVCAR-8. Particulars: read-out: apparent Kd, n = 1.
The next assay deals with CLK4. More on the design: species or system human, MV4-11 + K-562 + COLO205 + SK-N-BE2 + OVCAR-8. Particulars: read-out: apparent Kd, n = 1.
The test system of the next assay is CSNK2A1;CSNK2A3. Set-up: species or system human, MV4-11 + K-562 + COLO205 + SK-N-BE2 + OVCAR-8. Particulars: read-out: apparent Kd, n = 1.
The next assay relates to CSNK2A2. Set-up: species or system human, MV4-11 + K-562 + COLO205 + SK-N-BE2 + OVCAR-8. Particulars: read-out: apparent Kd, n = 1.
A further assay deals with FLT4. More on the design: species or system human, MV4-11 + K-562 + COLO205 + SK-N-BE2 + OVCAR-8. The following applies: read-out: apparent Kd, compound concentrations: 100 nM and 1000 nM (sheet 'Samples'), n = 1.
Another assay relates to MELK. More on the design: species or system human, MV4-11 + K-562 + COLO205 + SK-N-BE2 + OVCAR-8. The following applies: read-out: apparent Kd; compound concentrations: 100 nM and 1000 nM (sheet 'Samples'), CATDS: 1.7288492944947598E-2; n = 1.
Another assay has as its system RET. More on the design: species or system human, MV4-11 + K-562 + COLO205 + SK-N-BE2 + OVCAR-8. The following applies: read-out: apparent Kd; compound concentrations: 100 nM and 1000 nM (sheet 'Samples'), CATDS: 1.8914319657445101E-2; n = 1.
Another assay concerns NUAK1. Set-up: species or system human, MV4-11 + K-562 + COLO205 + SK-N-BE2 + OVCAR-8. Particulars: read-out: apparent Kd, n = 1.
For a further assay, the system named is GSK3B. Set-up: species or system human, MV4-11 + K-562 + COLO205 + SK-N-BE2 + OVCAR-8. The following applies: read-out: apparent Kd; compound concentrations: 100 nM and 1000 nM (sheet 'Samples'), CATDS: 8.07850710279054E-2; n = 1.
Where [1] appears, read: compound concentrations:100 nM and 1000 nM (sheet 'Samples').

Here are results for 9 molecules from publication PMC11062922 (Nature Chemical Biology, 2023).

Where two headings read alike, the source gives them in different places.

On to `COc1cc[nH]c1/C=C1\C(=O)Nc2ccc(F)c(I)c21` [RO0281567-000], for which the potency estimated from few doses in the assay with AAK1 (compound concentrations: 100 nM and 1000 nM (sheet 'Samples'), CATDS: 0.16412118246726901) was 568 nM; in the assay with BMP2K (compound concentrations: 100 nM and 1000 nM (sheet 'Samples'), CATDS: 0.232255536891084) it was 309 nM; in the assay with FLT3 (CATDS: 0.206841572593601), 374 nM; with GSK3A (CATDS: 0.11117571470946799) it was 1460 nM; with Q6ZSR9 (compound concentrations: 100 nM and 1000 nM (sheet 'Samples'), CATDS: 0.16614751317759599) it was 555 nM.

Regarding `Cn1cc(C2=C(c3c(S(C)=O)n(C)c4ccccc34)C(=O)NC2=O)c2ccccc21` (stereo not shown) [RO0317379-000], the potency estimated from few doses was 217 nM in the assay on AAK1 (compound concentrations: 100 nM and 1000 nM (sheet 'Samples'), CATDS: 0.257155893587458); 1050 nM with BMP2K (compound concentrations: 100 nM and 1000 nM (sheet 'Samples'), CATDS: 0.121414398934197); 142 nM with Q6ZSR9 (compound concentrations: 100 nM and 1000 nM (sheet 'Samples'), CATDS: 0.33733581248504402).

As to `NS(=O)(=O)c1ccc(NC=C2C(=O)Nc3ccc4ncsc4c32)cc1` [GW589933X], the potency estimated from few doses with AAK1 (compound concentrations: 100 nM and 1000 nM (sheet 'Samples'), CATDS: 2.8569630231133399E-2) is 376 nM; with BMP2K (compound concentrations: 100 nM and 1000 nM (sheet 'Samples'), CATDS: 4.4159404649836601E-2), 151 nM; with CLK1 (compound concentrations: 100 nM and 1000 nM (sheet 'Samples'), CATDS: 1.74105303489548E-2), 1590 nM; in the assay with CLK4 (compound concentrations: 100 nM and 1000 nM (sheet 'Samples'), CATDS: 2.0435296344387299E-2), 913 nM; with CSNK2A1;CSNK2A3 (compound concentrations: 100 nM and 1000 nM (sheet 'Samples'), CATDS: 2.5198594058055201E-2) it was 510 nM; in the assay on CSNK2A2 (compound concentrations: 100 nM and 1000 nM (sheet 'Samples'), CATDS: 3.3899738232558103E-2), 257 nM. Further, the potency estimated from few doses was 581 nM in the assay on FLT3 (CATDS: 2.3969492803236899E-2); 888 nM in the assay on FLT4 (CATDS: 2.0623462365067999E-2); 1250 nM in the assay with GSK3A (CATDS: 1.8552119857048799E-2); 1630 nM in the assay with MELK; 141 nM in the assay with Q6ZSR9 (compound concentrations: 100 nM and 1000 nM (sheet 'Samples'), CATDS: 4.56646208861472E-2); 1170 nM in the assay with RET.

For `O=C1N=C(N[C@@H](CO)Cc2ccccc2)S/C1=C\c1ccc2ncccc2c1` [RO4509200-000], the potency estimated from few doses was 551 nM with AAK1 (compound concentrations: 100 nM and 1000 nM (sheet 'Samples'), CATDS: 0.15010438596183701); 1460 nM with BMP2K (compound concentrations: 100 nM and 1000 nM (sheet 'Samples'), CATDS: 0.102719601142922); 329 nM in the assay on CLK1 (compound concentrations: 100 nM and 1000 nM (sheet 'Samples'), CATDS: 0.20013343303713499); 470 nM with CLK4 (compound concentrations: 100 nM and 1000 nM (sheet 'Samples'), CATDS: 0.162916549975684); 613 nM with Q6ZSR9 (compound concentrations: 100 nM and 1000 nM (sheet 'Samples'), CATDS: 0.142532878113064).

In the case of `CC(C)(CO)CNC(=O)c1ccc2c(c1)/C(=N/Nc1ccc(S(N)(=O)=O)cc1)C(=O)N2` [GW301784X], the potency estimated from few doses is 1820 nM in the assay with AAK1 (setting [1]); 1840 nM with BMP2K (setting [1]); 878 nM with CLK1 (setting [1]); 612 nM in the assay with CLK4 (setting [1]); 120 nM with CSNK2A1;CSNK2A3 (setting [1]); 64.3 nM in the assay on CSNK2A2 (setting [1]). Also, the potency estimated from few doses in the assay with Q6ZSR9 (setting [1]) was 1600 nM.

`O=C1N=C(NCc2ccccc2Br)S/C1=C\c1ccc2ncccc2c1` [RO4506918-000]: the potency estimated from few doses with AAK1 (compound concentrations: 100 nM and 1000 nM (sheet 'Samples'), CATDS: 8.9232255617264805E-2) was 910 nM; in the assay on CLK1 (compound concentrations: 100 nM and 1000 nM (sheet 'Samples'), CATDS: 0.17031966096866), 202 nM; with CLK4 (compound concentrations: 100 nM and 1000 nM (sheet 'Samples'), CATDS: 0.31130162986837101) it was 76.5 nM; with CSNK2A1;CSNK2A3 (compound concentrations: 100 nM and 1000 nM (sheet 'Samples'), CATDS: 0.124108593087182) it was 383 nM; in the assay with CSNK2A2 (compound concentrations: 100 nM and 1000 nM (sheet 'Samples'), CATDS: 0.192604305943326) it was 162 nM; with Q6ZSR9 (compound concentrations: 100 nM and 1000 nM (sheet 'Samples'), CATDS: 9.2903146742856602E-2) it was 804 nM.

For `CN(C)C(=O)/C(C#N)=C/c1ccc(-c2nc3cnc4[nH]ccc4c3n2C2CCCCC2)o1` [FM-381], the potency estimated from few doses is 1820 nM with AAK1 (setting [1]), 1050 nM in the assay on BMP2K (setting [1]), 566 nM in the assay with NUAK1 (setting [1]) and 1760 nM with Q6ZSR9 (setting [1]).

As to `NS(=O)(=O)c1ccc(N/C=C2\C(=O)Nc3ccc4ncsc4c32)cc1` [GW297361X], the potency estimated from few doses in the assay with AAK1 (compound concentrations: 100 nM and 1000 nM (sheet 'Samples'), CATDS: 4.1332868698359997E-2) was 785 nM; in the assay with BMP2K (compound concentrations: 100 nM and 1000 nM (sheet 'Samples'), CATDS: 4.6280622165998701E-2) it was 615 nM; in the assay on CLK4 (compound concentrations: 100 nM and 1000 nM (sheet 'Samples'), CATDS: 3.6697746350308501E-2), 1050 nM; in the assay with CSNK2A1;CSNK2A3 (compound concentrations: 100 nM and 1000 nM (sheet 'Samples'), CATDS: 3.0344109186555501E-2), 1830 nM; in the assay on CSNK2A2 (compound concentrations: 100 nM and 1000 nM (sheet 'Samples'), CATDS: 3.6316988085140701E-2), 1070 nM; in the assay with FLT3 (CATDS: 4.1021562023835299E-2) it was 799 nM. Moreover, the potency estimated from few doses in the assay with NUAK1 (compound concentrations: 100 nM and 1000 nM (sheet 'Samples'), CATDS: 0.30685592880619) is 33.6 nM; with Q6ZSR9 (compound concentrations: 100 nM and 1000 nM (sheet 'Samples'), CATDS: 3.8953206873676101E-2), 902 nM.

Regarding `COc1cc[nH]c1/C=C1\C(=O)Nc2ccc([N+](=O)[O-])c(N3CC[C@@H](O)C3)c21` [RO0504985-000], the potency estimated from few doses with AAK1 (compound concentrations: 100 nM and 1000 nM (sheet 'Samples'), CATDS: 0.119322014743116) was 46.2 nM; in the assay on BMP2K (compound concentrations: 100 nM and 1000 nM (sheet 'Samples'), CATDS: 0.146188418361926), 33 nM; with FLT3 (CATDS: 3.5682803402027001E-2), 989 nM; in the assay with FLT4 (CATDS: 3.5350973360848997E-2), 1020 nM; with GSK3A (CATDS: 6.9215882134984696E-2) it was 143 nM; in the assay on GSK3B, 99.7 nM. For the same molecule, the potency estimated from few doses with NUAK1 (compound concentrations: 100 nM and 1000 nM (sheet 'Samples'), CATDS: 0.113358948941002) is 50.6 nM; with Q6ZSR9 (compound concentrations: 100 nM and 1000 nM (sheet 'Samples'), CATDS: 0.13185454777653499) it was 39 nM.
